Results filed as inconclusive are left out. A call without a number means that no potency is given here. The source made the active and inactive calls. The call rests on the fitted dose curve; in most records, active means well fitted cell-killing curve with a large enough effect in the repeat runs; inconclusive means weak or mixed curves, or effect the other way; inactive means no such curve, though single readings can be large or run the other way.
Assay: qHTS assay to identify small molecule agonists of the estrogen receptor alpha (ER-alpha) signaling pathway in the presence of an antagonist - cell viability counter screen (AID 1259386);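 further: cells exposed to compounds for 22 h at 37 °C before the viability read; nearly all actives have a fitted effect of over 30% in size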
Conditions: VM7Luc4E2 viability, CellTiter-Fluor fluorescence, 22 h; series mostly up to 92.4 µM
Excerpt: National Center for Advancing Translational Sciences [NCATS]
NIH Chemical Genomics Center [NCGC]
U.S. Environmental Protection Agency [EPA]
National Institutes of Environmental Health Sciences [NIEHS]
National Toxicology Program [NTP]
U.S. Food and Drug Administration [FDA]
Estrogen receptor (ER), a member of nuclear hormone receptor plays an important role in development, metabolic homeostasis and reproduction. Two subtypes of ER, ER-alpha and ER-beta, have similar expression patterns with some uniqueness in both types. Endocrine disrupting chemicals (EDCs) and their interactions with steroid hormone receptors like ER causes disruption of normal endocrine function. Therefore, it is important to understand the effect of environmental chemicals in ER signaling pathway. For identifying ER agonists, VM7Luc4E2 cell line has been used in the current assay.
VM7Luc4E2 cell line (provided by Denison MS, University of California) endogenously expresses full-length ER-alpha and is stably transfected with a plasmid containing four estrogen responsive elements (ERE) upstream of a luciferase reporter gene. This current screening for measuring luciferase reporter gene activity using VM7Luc4E2 cells against Tox21 10K library collection is a confirmation study on agonist mode screening in presence of ER-antagonist (ICI-182,780) at 10.0nM final concentration. The cytotoxicity of the compounds was tested in parallel by measuring the cell viability using CellTiter-Fluor assay system (Promega, Madison, WI) in the same wells.
Tox21 Assay Protocol Summary:
VM7Luc4E2 cells were cultured in phenol red free assay medium containing 10% charcoal stripped FBS for 5 days prior to the assay. The cells were dispensed at 4,000 cells in 4uL of assay medium per well into white wall/solid-bottom 1536-well plates (Corning Life Sciences, Corning, NY) using a Multidrop Combi (Thermo Fisher Scientific Inc., Waltham, MA) dispenser. After the assay plates were incubated at 37C and 5% CO2 for 24hr, 1uL of 10.0nM (final concentration) ICI-182,780 or assay buffer was added using two separate tips of Flying Reagent Dispenser (FRD, Aurora Discovery, San Diego, CA). Then 23nL of compounds dissolved in DMSO at 15 concentrations and positive controls or DMSO only was transferred to the assay plates by a Pintool station (Wako, San Diego, CA). The assay plates were incubated at 37C and 5% CO2 for 22hr. After 21hr incubation at 37C, 1uL/well CellTiter-Fluor reagent (Promega Corporation, Madison, WI) was added to each well using FRD and after 1hr incubation at 37C and 5% CO2, the fluorescence signal was measured on ViewLux plate reader (PerkinElmer, Shelton, CT).
Potency means the concentration at half of the fitted maximal effect.

| Structure (SMILES) | Potency |
| --- | --- |
| CCOP(=S)(OCC)Oc1cc(C)nc(N(CC)CC)n1 | inactive |
| CC(=O)[O][Pb]([c]1ccccc1)([c]1ccccc1)[c]1ccccc1 | 19.3 µM (active) |
| ClC1=C(Cl)[C@]2(Cl)[C@H]3[C@H]([C@@H]4C=C[C@H]3C4)[C@@]1(Cl)C2(Cl)Cl | inactive |
| CCO/N=C(\CC)C1=C(O)CC(c2c(C)cc(C)cc2C)CC1=O (stereo not given) | inactive |
| CC1(C)C(C=C(Cl)Cl)C1C(=O)OC(C#N)c1ccc(F)c(Oc2ccccc2)c1 (stereo not given) | inactive |
| CNN | inactive |
| CC(C)NCC(O)c1ccccc1Cl (stereo not given) | inactive |
| Nc1ccccc1-c1ccccc1 | inactive |
| O=P(Cl)(Cl)Cl | inactive |
| CC(C)C(Br)C(=O)NC(N)=O (stereo not given) | inactive |
| O=[N+]([O-])c1ccc(CCl)cc1 | inactive |
| Cc1nn(-c2cc(NS(C)(=O)=O)c(Cl)cc2Cl)c(=O)n1C(F)F | inactive |
| COC(=O)N(OC)c1ccccc1COc1ccn(-c2ccc(Cl)cc2)n1 | 0.864 µM (active) |
| CNC(=O)O/N=C(\C)C(C)S(C)(=O)=O (stereo not given) | inactive |
| CC(Cc1ccccc1)N(C)Cc1ccco1 (stereo not given) | inactive |
| CN/C(=N\[N+](=O)[O-])NCc1cnc(Cl)s1 | inactive |
| O=C(N[C@H]1N=C(c2ccccc2F)c2cccc3c2N(CC3)C1=O)c1cc2ccccc2[nH]1 | inactive |
| N#CC(C#N)=NNc1cccc(Cl)c1 | 21.7 µM (active) |
| CN1C(=O)[C@@H](NC(=O)c2cc3ccccc3[nH]2)N=C(c2ccccc2)c2ccccc21 | inactive |
| Oc1ccc([C@H]2CNCc3c2ccc(O)c3O)cc1O | 26.6 µM (active) |

| Structure (SMILES) | Potency |
| --- | --- |
| CC(C)=CC1C(C(=O)OC(C#N)c2cccc(Oc3ccccc3)c2)C1(C)C (stereo not given) | inactive |
| Nc1cc(Cl)ccc1Cl | inactive |
| CCOP(=O)(OCC)Oc1nc(Cl)c(Cl)cc1Cl | inactive |
| CN(C)c1ccc(N)cc1 | 53.2 µM (active) |
| CSSC | inactive |
| O=C(Cl)c1ccccc1F | inactive |
| COc1ccc2[nH]cc(CCN(C(C)C)C(C)C)c2c1 | inactive |
| O=[N+]([O-])c1cc(C(F)(F)F)c(Cl)c([N+](=O)[O-])c1Nc1ncc(C(F)(F)F)cc1Cl | 30.6 µM (active) |
| [F][Sn]([c]1ccccc1)([c]1ccccc1)[c]1ccccc1 | 10.9 µM (active) |
| CC1CCCC1 | inactive |
| CSC(=O)c1c(C(F)F)nc(C(F)(F)F)c(C(=O)SC)c1CC(C)C | inactive |
| C=C(C)C(=O)[O][Sn]([CH2]CCC)([CH2]CCC)[CH2]CCC | 8.63 µM (active) |
| CC(Cc1ccc(O)cc1)NCC(O)c1cc(O)cc(O)c1 (stereo not given) | inactive |
| CNC(=O)Oc1cc(C)cc(C(C)C)c1 | inactive |
| O=[N+]([O-])[O-].[Tl+] | inactive |
| CCC(OC(C)=O)C(CC(C)NC)(c1ccccc1)c1ccccc1 (stereo not given) | inactive |
| CCOC(=O)CCN(SN(C)C(=O)Oc1cccc2c1OC(C)(C)C2)C(C)C | inactive |
| N#CCCl | inactive |
| CCOP(=O)(OCC)Oc1cc(C)nc(C(C)C)n1 | inactive |
| CCC(C)c1cccc(C(C)CC)c1O (stereo not given) | inactive |

Reference: PubChem BioAssay (Tox21)
